Screens from PubChem BioAssay.
Sm TGR block: blocks Schistosoma mansoni thioredoxin glutathione reductase | purified TGR, DTNB reduction, TNB absorbance 405 nm | Potency, µM (top dose mostly 114 µM), for inactives: at the top dose activity change, negative = inhibition, usual class: inhibitors | 3% of 360,000 active | AID 485364; note: potency is the fitted concentration of half-maximal effect; nearly all actives have a fitted effect of over 60% in size
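TGR 20 nM + NADPH 100 uM (dispensed conc.), cpd preinc 15 min RT; start with NADPH (500 uM addition) then DTNB (15 mM addition). Kinetic TNB absorbance, 405 nm filter. Four-parameter Hill fit across titration.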
HCMV antiviral: human cytomegalovirus inhibition | 4.5% of 410,000 active | HFF cells, HCMV-luciferase reporter, 72 h; stronger effect = lower value | activity change, negative = inhibition, % at 57.5 µM; in the data active = activity change below about -60%; inconclusive = no clear call, values can overlap the other calls; inactive = above about -39%
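Luciferase read-out from HCMV-luciferase-infected HFFs (MOI 1 PFU/cell) 72 h post infection at 37C; compounds added after 16 h cell attachment; activity normalized between buffer-only basal and Salinomycin (10uM) inhibitor controls.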
Giardia FBPA inh: blocks Giardia fructose-bisphosphate aldolase activity | purified Giardia FBPA | Potency, µM (titrated, usually from 59.6 µM), without a hit: at the top dose activity, negative = inhibition, hits mostly inhibitors | 0.71% of 290,000 active; note: potency is the fitted concentration of half-maximal effect; nearly all actives have a fitted effect of over 55% in size
Target sequence (A8B2U2 whole entry, looked up): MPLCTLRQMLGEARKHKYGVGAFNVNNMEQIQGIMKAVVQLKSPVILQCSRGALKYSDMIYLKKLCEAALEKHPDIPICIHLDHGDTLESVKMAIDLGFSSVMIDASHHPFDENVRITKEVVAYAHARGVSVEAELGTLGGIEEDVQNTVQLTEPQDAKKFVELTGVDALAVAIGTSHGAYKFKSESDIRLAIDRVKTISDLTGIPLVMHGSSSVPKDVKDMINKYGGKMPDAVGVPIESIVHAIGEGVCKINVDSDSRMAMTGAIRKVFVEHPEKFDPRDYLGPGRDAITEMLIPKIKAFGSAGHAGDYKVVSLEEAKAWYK
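40 nM FBPA preincubated 10 min at RT with compound (up to 57.5 uM final), then substrate plus GAPDH/TPI/NAD/arsenate coupling and diaphorase/resazurin added. Fluorescence read after 20 min at RT, 525/598 nm.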
RE007 growth inh: less growth of the S. pombe RE007 Vpr strain; Potency, µM (titrated, usually from 92.2 µM), without a hit: top-dose activity change, negative = less growth, usual class: inhibitors; S. pombe RE007 Vpr strain, BacTiter-Glo ATP luminescence, 24 h; 0.21% of 360,000 active; active = well fitted falling curve with a large enough effect; inconclusive = small, poorly fitted or top-dose-only effect; inactive = no such curve, though single readings can be large or run the other way; note: potency is the fitted concentration of half-maximal effect; nearly all actives have a fitted effect of over 50% in size
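Fission yeast RE007 carrying one integrated HIV-1 vpr copy, seeded at OD 0.01 in PMG+AL medium with 23 nL pinned compound. Grown 24 h at 30 degrees; viability read by BacTiter-Glo luminescence after 5 min.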
FMDV inh: antivirals against foot and mouth disease virus; FMDV antiviral cell-based qHTS; Potency, µM (titrated, usually from 57.9 µM), for the others: top-dose activity change, negative = inhibition, usual class: inhibitors; 1.2% of 410,000 active; calls by dose curve; tested in HEK293T cells; note: read-out not given here; potency is the fitted concentration of half-maximal effect; nearly all actives have a fitted effect of over 45% in size
Tb PYK inh: T. brucei pyruvate kinase inhibition | Q57TT1 | TbPYK enzyme, Kinase-Glo Plus ATP luminescence, 45 min | Potency, µM (titrated, usually from 76.8 µM), without a hit: top-dose activity, negative = inhibition, most hits filed as inhibitors | 0.12% of 410,000 active; note: potency is the fitted concentration of half-maximal effect; nearly all actives have a fitted effect of over 50% in size
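Quantitative HTS: titrated library compounds versus trypanosomal pyruvate kinase in TEA buffer (pH 7.2) containing KCl, MgCl2, BSA and Tween-20. Reactions were initiated with ADP, 130 uM final. Kinase-Glo Plus luminescence was read after 45 min at RT.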
Active calls of the source: *; ? = inconclusive; · = no result shown; [ ] = remark or other dose. The list is not random: actives were taken first. Their share in the collection is about 7.7%. Unless noted, calls come from the whole dose curve; as a rule, active = well fitted curve in the direction sought with a large enough effect; inconclusive = small, poorly fitted or top-dose-only effect, or another doubt; inactive = no such curve, though single readings can be large; an effect the other way counts as inactive or inconclusive. % is set by controls: 0 for no effect and ±100 for the full control effect.

SMILES	Sm TGR block	HCMV antiviral	Giardia FBPA inh	RE007 growth inh	FMDV inh	Tb PYK inh
COc1ccc([C@H]2CC(=O)C=C(c3cccc(C(C)C)c3)C2)cc1OC	-2.4%	-26.6	·	3.7%	25.1µM*	2.7%
O=C(NCC12CC3CC(CC(C3)C1)C2)c1cc2nc(-c3ccc(F)cc3)cc(C(F)(F)F)n2n1	-2.6%	1.6	·	·	-15.4%	-9.7%
COCCCNC(=O)C(C)n1c2ccccc2c2cnn(C)c(=O)c21 (stereo not given)	8.3%	12.4	·	·	62.2%	-1.5%
COC(=O)CC(=O)CSc1nc2cc(C(=O)NC(C)C)ccc2c(=O)n1CCc1ccccc1	1.5%	-27.5	·	·	-21.8%	5.7%
NC(=O)Cc1nc(-c2ccc([N+](=O)[O-])cc2)cs1	0.0%	-92.7*	19.4%	81.6%	-3.4%	-6.4%
COc1ccc([C@@H]2[C@H](C(=O)N3CCOCC3)CC(=O)N2C(=O)/C=C/c2ccccc2)cc1	·	-21.2	·	·	·	·
COc1ccccc1N1CCN(C(=O)c2c(C)noc2C)CC1	3.4%	24.9	0.8%	8.0%	-5.4%	1.9%
COC(=O)C1=C(O)/C(=C\c2ccc(CNC(=O)C(=O)Nc3ccc(C)c(C)c3)o2)N=C1C	31.6µM*	-6.4	-22.7%	0.3%	-12.1%	-11.0%
CCc1c(C)c(C#N)c2[nH]c3ccccc3n2c1=S	0.562µM*	-101.5*	?	-10.4%	?	14.1µM*
CCOc1ccc2c(c1)n([O-])c1c([n+]2=O)CCCC1	5.62µM*	3.1	14.1µM*	10.5%	?	-12.7%
Fc1ccc(Nc2nc(SCc3cccc(F)c3)nc3ccccc23)cc1	9.3%	-87.4*	·	·	-3.2%	-2.2%
COc1ccc(S(=O)(=O)N2CCC[C@H]2C(=O)N2CCC[C@H]2C(=O)N[C@@H](C)c2ccccc2)cc1C	·	-101.3*	·	7.1%	-7.6%	2.2%
COc1ccc(C(=O)Nc2cc(C(C)C)c(O)c(S(=O)(=O)c3ccc(OC)cc3)c2C)cc1	-1.3%	-103.7*	·	·	60.8%	-3.6%
O=C(NCCN1CCCC1)[C@@H]1[C@@H](CO)[C@@H]2Cn3c(cccc3=O)[C@@H]2N1C(=O)c1ccccc1	·	30.0	·	·	·	·
CC1(C)CC(=O)C2=C(C1)OC1=C(C(=O)CC(C)(C)C1)C2c1ccc(O)cc1O	22.4µM*	-101.6*	-11.0%	?	6.31µM*	39.8µM*
CC(C)c1ccc(C2=CC(c3cccc(Cl)c3)n3ncnc3N2)cc1 (stereo not given)	-16.9%	3.5	·	·	-14.3%	-6.0%
O=S(=O)(c1ccc(F)cc1)N1CCCC(c2nc(-c3ccc(F)cc3)no2)C1 (stereo not given)	-5.2%	-6.5	·	-2.1%	-28.7%	-6.4%
CCC1C(=O)NCCN1Cc1ccc2c(c1)CN(Cc1ccc(F)c(OC)c1)CCO2 (stereo not given)	·	·	·	·	-17.2%	·
CSc1ccc(CCNC(=O)C2CCCN(S(=O)(=O)N(C)c3ccc(F)cc3)C2)cc1 (stereo not given)	4.6%	?	·	·	35.5µM*	-0.3%
O=[N+]([O-])c1cccc(N=Nc2ccc(O)cc2O)c1	·	-79.7*	·	-28.0%	-9.4%	-2.2%
CC(=O)[C@H](CC(C)C)NC(=O)[C@@H](CC(C)C)NC(=O)[C@H](CC(C)C)NC(=O)OCc1ccccc1	·	·	9.5%	·	?	·
Cn1cc(S(=O)(=O)c2ccc(Cl)cc2)c(=O)c2cc(F)c(N3CCOCC3)cc21	6.8%	-12.1	·	·	-16.7%	4.6%
Cc1cccnc1NC(=O)CNC(=O)c1cccs1	-2.2%	-15.7	·	-12.0%	-10.4%	-2.1%
C/C(=N\NC(=S)NCCc1ccccc1)c1ccc(C)cc1	5.8%	27.0	-5.7%	-31.5%	-9.0%	0.3%
O=C1/C(=C/c2cccs2)SC(=S)N1N1CCOCC1	?	?	6.5%	-8.5%	14.6%	1.6%
SMILES	Sm TGR block	HCMV antiviral	Giardia FBPA inh	RE007 growth inh	FMDV inh	Tb PYK inh
CCOC(=O)c1[nH]c2c(c1C)C(=O)CC(c1ccc(OC)c(OC)c1)C2 (stereo not given)	-3.4%	-5.8	1.4%	10.4%	-9.9%	-2.4%
CCCCCNC(=O)C(C1CC1)n1c(=O)c(-c2ccccc2)nc2ccccc21 (stereo not given)	·	-68.9*	·	-4.7%	-0.1%	·
CN(Cc1ccccc1)C(=O)c1ccc(NC(=O)Cc2cccc(NC(=O)C3CCCN(C(=O)CCc4ccccc4)C3)c2)cc1 (stereo not given)	1.4%	-68.4*	·	5.0%	?	2.9%
COc1ccc(/C=N/NC(=O)COc2ccccc2-c2ccccc2)cc1	0.0%	-68.4*	0.3%	-1.2%	?	-4.0%
COc1ccc(Cn2c(C(=O)O)c(CNCCc3ccccc3Cl)c3ccc(C)cc32)cc1	3.6%	-104.7*	·	·	-53.8%	3.6%
Cc1cc(C)c2sc(N(CCCN(C)C)C(=O)c3ccc(S(=O)(=O)N4CCCc5ccccc54)cc3)nc2c1	4.6%	-60.6*	·	4.7%	?	-3.3%
COC(=O)c1[nH]nc(C(=O)OC(C)(C)C)c1-c1ccccc1	22.4µM*	-0.4	-11.7%	1.8%	-18.6%	-1.6%
CN(C)c1ccc(/C=N/NC(=O)COc2ccccc2)cc1	4.2%	66.2	0.2%	0.1%	44.5%	-5.7%
Cc1c(NC(=O)NC(=O)c2ccc(F)cc2)c(=O)n(-c2ccccc2)n1C	7.8%	40.3	7.9%	-1.2%	-16.3%	-7.8%
Cc1cc(C(=O)N/N=C/c2c(C)[nH]n(-c3ccccc3)c2=O)n[nH]1	0.1%	5.1	-8.7%	-6.5%	-14.0%	4.3%
COc1ccc(NC(=S)NCCC(c2ccccc2)c2ccccc2)c(OC)c1	6.6%	-60.4*	-8.3%	7.4%	-14.5%	-3.2%
Cc1ccc(S(=O)(=O)N2CCOCC2)cc1C(=O)O	0.1%	2.5	6.4%	1.2%	5.6%	4.2%
CCC(C)c1ccccc1OCC(=O)Nc1ccc(S(=O)(=O)Nc2cc(C)on2)cc1 (stereo not given)	43.5%	28.6	·	·	-16.8%	-7.7%
O=[N+]([O-])c1cc2c(cc1Br)-c1ccccc1C2	·	-20.7	·	-7.0%	0.3%	-6.9%
Fc1ccc(N=c2ssnc2Cl)c(F)c1	-28.4%	19.1	?	-13.8%	-7.0%	14.1µM*
CCOC(=O)c1noc2ncn(Cc3ccc([N+](=O)[O-])cc3)c(=O)c12	5.4%	14.0	·	·	-21.1%	-4.1%
Cc1cccc(NC(=O)N2CCN3CCCCC3C2)c1C (stereo not given)	-0.5%	-24.3	·	·	-6.6%	19.7%
COc1ccc2[nH]c3c(c2c1)CCN1C(=O)C(CC(=O)NCc2cccc(C(F)(F)F)c2)C[C@H](C(=O)N2CCCCC2)[C@@]31C (stereo not given in full)	·	-9.9	·	-5.0%	-21.9%	-1.9%
CCN(C(=O)c1cccn(Cc2ccccc2C)c1=O)c1ccccc1	17.4%	-21.8	·	·	-20.4%	-8.1%
Cc1ccc(-c2csc3ncn(-n4c(C)ccc4C)c(=O)c23)o1	6.31µM*	28.5	10.3%	-5.3%	-21.6%	?
COc1ccc(CN2CCN(C(=O)c3ccc(S(=O)(=O)NCc4ccco4)cc3)CC2)cc1F	-5.7%	?	·	20.1%	?	-4.1%
